Compounds with a hit are over-represented: about 1.2% of the library has one in this group of screens.
NOD2-RIPK2 inh – NOD2-RIPK2 protein interaction inhibition | O43353 | CHO BLA complementation NOD2-RIPK2, CCF4 ratio | inhibition, % at 4.98 µM | 360,000 compounds, 0.38% hits | AID 624267; in the data active means inhibition above about 21%;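 further: 0% = vehicle only and 100% = reference blocker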
Target sequence (O43353 whole entry, looked up): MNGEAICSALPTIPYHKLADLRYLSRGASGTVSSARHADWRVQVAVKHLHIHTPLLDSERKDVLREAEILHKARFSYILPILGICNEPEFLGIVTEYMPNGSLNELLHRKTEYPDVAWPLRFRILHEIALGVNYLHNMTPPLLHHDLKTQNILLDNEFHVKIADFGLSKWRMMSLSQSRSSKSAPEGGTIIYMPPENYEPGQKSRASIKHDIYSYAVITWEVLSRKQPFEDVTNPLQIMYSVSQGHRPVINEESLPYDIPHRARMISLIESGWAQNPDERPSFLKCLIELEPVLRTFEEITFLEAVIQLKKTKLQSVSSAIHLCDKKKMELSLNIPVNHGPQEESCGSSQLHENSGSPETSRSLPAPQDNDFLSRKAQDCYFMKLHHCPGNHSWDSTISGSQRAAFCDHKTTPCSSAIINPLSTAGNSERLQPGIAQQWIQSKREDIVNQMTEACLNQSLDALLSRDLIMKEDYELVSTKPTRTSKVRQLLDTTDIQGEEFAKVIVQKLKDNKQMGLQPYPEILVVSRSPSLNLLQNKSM
NPR1 activator – GC-A (human) enzyme activation | activation, % at 10 µM | AID 1671463 | 370,000 compounds, 0.14% hits | P16066 | HEK293 GC-A cells, cGMP TR-FRET, EC30 ANP; 0% at EC30 ANP, 100% saturating ANP; in the data active means activation above about 40%
TLR4 MyD88 comp – TLR4-MyD88 interaction inhibition in cells | 200,000 compounds, 0.18% hits | HeLa CL3-4 TLR4/MyD88 BLA complementation, FRET ratio | O00206+Q99836 | inhibition, % at 8.4 µM | AID 861; in the data active means inhibition above about 25%;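 further: 0% = vehicle and 100% = reference inhibitor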
Neddyl block – blocks human cullin neddylation; P61081+Q13564; TR-FRET cullin neddylation, biochemical; inhibition, % at 25 µM; 360,000 compounds, 0.58% hits; in the data active means inhibition above about 36%
TLR9-MyD88 block – blocks human TLR9 binding to MyD88 | AID 504734 | Q9NR96+Q99836 | 340,000 compounds, 0.21% hits | CHO BLA complementation TLR9-MyD88, CCF4 FRET ratio | inhibition, % at 4.98 µM;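 active means inhibition above the mean over all tested compounds plus 3 SD, cut at about 21% in these data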;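 further: 0% = DMSO only wells and 100% = clavulanate BLA inhibitor control wells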
NPR2 activator – GC-B (human) receptor activation; HEK293-GC-B cells, CNP EC30, cGMP TR-FRET; 0% at EC30 CNP, 100% saturating CNP; P20594; activation, % at 10 µM; AID 1920062; 370,000 compounds, 0.11% hits;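 active means activation at 10 µM reaching about 35% in either raw or pattern-adjusted values, limit read from the data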
Neddyl inh conf – cullin neddylation inhibition, confirmation; shares compounds with Neddyl block; TR-FRET cullin neddylation biochemical assay; calls only at 25 µM; 1,800 compounds, 13% hits; AID 652217; in the data active means inhibition above about 40%;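 further: neddylation substrate is the cullin 1 ring ligase complex with SKP2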
* hit, by the source's call; i = inactive; . = no result shown; + = active, no number.

SMILES	NOD2-RIPK2 inh	NPR1 activator	TLR4 MyD88 comp	Neddyl block	TLR9-MyD88 block	NPR2 activator	Neddyl inh conf
CCCCOCCCNC(=O)C[C@H]1C(=O)N(Cc2ccc(OC)cc2)C2=CCCC[C@@]21C(=O)OCC	.	2	.	.	.	1	.
CCS(=O)(=O)Nc1ccc(C2=NN(C(=O)c3ccco3)C(c3cccs3)C2)cc1 (configuration not stated)	9	-22	.	42*	6	-16	i
COc1ccc(C(C(=O)NC(C)(C)C)n2c(=O)c(-c3ccccc3)nc3ccccc32)cc1 (configuration not stated)	-3	0	.	18	.	-5	.
CCCn1c(NC(=O)c2ccccc2)nc(Cc2ccccc2)c1Cc1ccccc1	.	0	.	.	.	-4	.
CC1(C)Oc2ccc3ccc(=O)oc3c2/C(=C/O)C1=O	-10	-3	.	44*	-5	1	i
COc1ccc(C2=Nc3ccccc3N(C(=O)c3ccncc3)C2C(=O)NC(C)C)cc1 (configuration not stated)	-13	-5	.	-8	.	-9	.
CCCS(=O)(=O)NC(=O)C1(C)CCN(C(=O)c2cccc(OC(F)(F)F)c2)C1 (configuration not stated)	-2	2	.	-7	.	0	.
CN(Cc1ccccc1)N=Nc1nc[nH]c1C(N)=O	1	1	.	-16	.	-10	.
CSc1ccccc1OCc1cc(C(=O)N[C@H]2CCCCNC2=O)no1	-9	62*	.	6	-6	2	.
N#CC1=C2N=C(N)c3ccccc3N2C2=C(C(=O)CCC2)C1c1cccc(Cl)c1 (configuration not stated)	-8	-1	8	-4	-2	9	.
CCOc1ccc(-c2c(C(=O)N/N=C/c3c[nH]c4ccccc34)nnn2-c2nonc2N)cc1	4	13	.	42*	-6	-1	i
COCc1ccc(CN2CCc3c([nH]c4ccccc34)C2CC(C)C)o1 (configuration not stated)	3	-5	5	40*	1	-4	i
COc1ccc(-c2nn(-c3ccccc3)cc2/C=N/Nc2ccc(Cl)c(C(=O)O)c2)cc1OC	2	5	.	44*	6	2	i
Cn1ncc2cc3c(Nc4ccc(Cl)cc4)cccc3nc21	-10	-27	.	57*	.	-22	+
CC(OC(=O)c1cccc(N(C)C)c1)C(=O)N1CCc2ccccc2C1 (configuration not stated)	-7	5	.	.	-2	0	.
N#CCC[C@H]1CC[C@]2(CCCN(C(=O)c3ccccc3)C2)O1	.	3	.	.	.	-2	.
CCCCCCn1c(N2CCCC2)nc2c1c(=O)[nH]c(=O)n2C	-7	-8	.	4	-7	-4	.
CCOC(=O)C1=C(C)NC(C)=C(C(=O)OCC)C1C(=O)OCC(=O)NCc1ccccc1	-1	-6	.	.	-3	-2	.
COc1ccc2c(c1)OC[C@H]1[C@H]2N2C(=O)c3ccccc3NC(=O)[C@@]2(C)[C@H]1c1ccccc1	-6	-4	.	-55	4	-5	.
CN1c2ccccc2C(O)=C(C(=S)Nc2ccc(F)c(Cl)c2)S1(=O)=O	-4	4	-6	44*	1	-2	i
COc1ccc(N2CCCN(CC(=O)Nc3ccc(Cl)cc3)CC2)cc1	.	2	.	.	.	-5	.
Cc1ccc(Nc2c(-c3ccco3)nc3ccccn23)cc1	-3	34	1	.	-4	10	.
COC(=O)c1cc(OC)c(OC)c(OC)c1N	-10	4	11	38*	0	4	i
O=C(O)C(Cc1ccccc1[N+](=O)[O-])N1C(=O)c2ccccc2C1=O (configuration not stated)	-8	1	.	-14	-12	0	.
COc1ccc(-n2c(SCC(=O)Nc3cc(C)on3)nc3ccc(O)cc3c2=O)cc1OC	-10	58*	0	5	3	-2	.
SMILES	NOD2-RIPK2 inh	NPR1 activator	TLR4 MyD88 comp	Neddyl block	TLR9-MyD88 block	NPR2 activator	Neddyl inh conf
COc1cc2[nH]c3c(c2cc1OC)CCN1CCCC[C@@H]31	-14	-5	.	49*	4	-3	i
Cc1cccc(N(C(=O)c2snc(C(N)=O)c2N)C(C(=O)NCC2CCCO2)c2ccc3ncccc3c2)c1 (configuration not stated)	2	-29	.	48*	-5	-14	.
CCC(c1nnnn1-c1ccc2c(c1)OCCO2)N1CCN(CC)CC1 (configuration not stated)	-1	3	.	-3	.	2	.
C=CCNC(=O)C(C#N)c1nc2ccccc2nc1N1CCN(Cc2ccccc2)CC1 (configuration not stated)	-3	.	9	42*	3	.	i
O=C(NCCC1=CCCCC1)C1CCN(S(=O)(=O)c2ccccc2[N+](=O)[O-])CC1	.	3	.	.	.	-10	.
O=S1(=O)c2ccc(Br)cc2OC[C@@H](Cc2ccccc2)N1Cc1cn(Cc2ccc(Cl)cc2)nn1	.	-6	.	.	.	6	.
COc1ccc(S(=O)(=O)N(C)C[C@H]2Oc3c(NC(=O)c4ccncc4)cccc3C(=O)N([C@H](C)CO)C[C@@H]2C)cc1	-4	1	.	-28	16	10	.
CCN(CC)CCC(=O)c1ccc(F)cc1	0	74*	-1	3	7	-1	.
O=C(COC(=O)c1ccc([N+](=O)[O-])cc1Cl)Nc1cccnc1Cl	2	2	.	-26	2	-3	.
COc1cc(NC(=O)NC2CCCCN(Cc3cccc(Cl)c3)C2=O)cc(OC)c1 (configuration not stated)	.	1	.	.	.	-1	.
COc1ccc(S(=O)(=O)Nc2cccc(N(C)S(C)(=O)=O)c2)cc1Br	-12	34	4	-1	1	37*	.
CCN1CCc2nc3sc(C(=O)Nc4cccnc4Cl)c(N)c3cc2C1	-13	15	.	40*	-2	-1	i
COC(=O)C1C(O)=C(C=NCc2ccccc2)C(=O)CC1(C)C (configuration not stated)	-6	-2	-3	-3	-3	-4	.
C[C@H](CO)N1C[C@H](C)[C@@H](CN(C)C(=O)C2CCOCC2)Oc2ncc(Br)cc2C1=O	-11	1	.	3	7	4	.
COc1cc(C(=O)Nc2sc3c(c2C(=O)NCc2ccco2)CCCC3)cc(OC)c1OC	10	29	-13	-50	-4	41*	.
NC(=O)N/N=C/c1ccc(-c2ccc(S(=O)(=O)Nc3ncccn3)cc2)o1	-8	2	.	10	1	7	.
